In ChEMBL document CHEMBL5724796, “Tm Shift (DSF) assay results for EUbOPEN Chemogenomics Library” (2024) one finds ΔTm data, which are given here for 11 molecules.

The structures appear in SMILES notation.

Common to all, as to settings: Compound concentration 20.0 uM
Assay [1] addresses Tyrosine-protein kinase ABL1 (Homo sapiens) (UniProt P00519).
For assay [2], the target named is Bromodomain-containing protein 4 (Homo sapiens) (UniProt O60885).
The target of assay [3] is Cyclin-dependent kinase 2 (Homo sapiens) (UniProt P24941).
Assay [4] has as its target Casein kinase I isoform delta (Homo sapiens) (UniProt P48730).
Assay [5] deals with Glycogen synthase kinase-3 beta (Homo sapiens) (UniProt P49841).
In assay [6] the target is Mitogen-activated protein kinase 1 (Homo sapiens) (UniProt P28482).
For assay [7], the target named is T1, Aurora kinase A (Homo sapiens) (UniProt O14965).
T1 sequence (whole entry): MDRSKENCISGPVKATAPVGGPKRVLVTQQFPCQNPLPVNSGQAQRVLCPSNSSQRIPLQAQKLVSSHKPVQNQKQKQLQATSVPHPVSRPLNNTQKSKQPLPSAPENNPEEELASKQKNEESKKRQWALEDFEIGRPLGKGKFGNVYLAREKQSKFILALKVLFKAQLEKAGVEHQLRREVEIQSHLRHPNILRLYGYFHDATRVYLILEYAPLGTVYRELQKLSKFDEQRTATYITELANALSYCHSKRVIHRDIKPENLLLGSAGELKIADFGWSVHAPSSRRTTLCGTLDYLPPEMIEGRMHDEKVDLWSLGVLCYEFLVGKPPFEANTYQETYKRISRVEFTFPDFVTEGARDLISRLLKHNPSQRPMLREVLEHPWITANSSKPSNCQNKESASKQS

The target of assay [8] is T2, Transcription intermediary factor 1-alpha (Homo sapiens) (UniProt O15164).
T2 sequence (whole entry): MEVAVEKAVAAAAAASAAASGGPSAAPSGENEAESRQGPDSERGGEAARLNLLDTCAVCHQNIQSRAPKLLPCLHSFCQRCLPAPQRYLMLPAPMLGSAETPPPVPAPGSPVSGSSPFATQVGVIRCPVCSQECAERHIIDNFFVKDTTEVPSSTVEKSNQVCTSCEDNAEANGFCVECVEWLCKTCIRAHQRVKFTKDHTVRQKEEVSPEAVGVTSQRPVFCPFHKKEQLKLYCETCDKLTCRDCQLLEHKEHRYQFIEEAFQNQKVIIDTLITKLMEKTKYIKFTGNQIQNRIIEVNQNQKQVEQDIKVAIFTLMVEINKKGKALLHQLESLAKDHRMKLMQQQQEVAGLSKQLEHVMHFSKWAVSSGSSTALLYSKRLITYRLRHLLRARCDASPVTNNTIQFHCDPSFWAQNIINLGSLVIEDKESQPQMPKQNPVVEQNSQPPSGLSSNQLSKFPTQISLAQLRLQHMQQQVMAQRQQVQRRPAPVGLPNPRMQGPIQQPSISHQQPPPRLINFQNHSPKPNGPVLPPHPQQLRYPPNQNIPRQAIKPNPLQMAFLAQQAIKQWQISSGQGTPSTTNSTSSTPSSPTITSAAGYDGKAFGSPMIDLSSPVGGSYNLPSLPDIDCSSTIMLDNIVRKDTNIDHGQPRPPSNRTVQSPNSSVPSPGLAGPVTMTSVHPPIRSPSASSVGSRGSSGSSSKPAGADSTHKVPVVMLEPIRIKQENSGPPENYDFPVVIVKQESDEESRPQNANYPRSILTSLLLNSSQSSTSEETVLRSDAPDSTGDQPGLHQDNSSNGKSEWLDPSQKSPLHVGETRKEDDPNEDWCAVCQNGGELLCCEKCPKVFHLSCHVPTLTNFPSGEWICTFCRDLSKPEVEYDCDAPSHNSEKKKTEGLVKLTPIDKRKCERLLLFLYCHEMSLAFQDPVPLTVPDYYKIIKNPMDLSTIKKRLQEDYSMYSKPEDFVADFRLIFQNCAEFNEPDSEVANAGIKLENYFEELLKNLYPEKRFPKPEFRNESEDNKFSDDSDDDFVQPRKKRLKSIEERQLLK

Casein kinase I isoform delta (Homo sapiens), sequence (P48730 whole entry, looked up, canonical isoform): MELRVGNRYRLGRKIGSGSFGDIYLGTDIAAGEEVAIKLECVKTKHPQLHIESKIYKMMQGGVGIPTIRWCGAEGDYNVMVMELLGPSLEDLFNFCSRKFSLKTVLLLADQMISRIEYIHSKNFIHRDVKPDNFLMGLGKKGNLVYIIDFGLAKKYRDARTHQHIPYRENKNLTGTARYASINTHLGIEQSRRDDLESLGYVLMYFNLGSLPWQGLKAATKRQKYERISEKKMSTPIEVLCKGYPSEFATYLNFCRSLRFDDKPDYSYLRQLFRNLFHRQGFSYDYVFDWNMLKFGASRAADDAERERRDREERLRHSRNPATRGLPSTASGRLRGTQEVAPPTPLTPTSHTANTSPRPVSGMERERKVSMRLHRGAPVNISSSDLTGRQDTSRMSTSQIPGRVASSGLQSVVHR
Tyrosine-protein kinase ABL1 (Homo sapiens), sequence (P00519 whole entry): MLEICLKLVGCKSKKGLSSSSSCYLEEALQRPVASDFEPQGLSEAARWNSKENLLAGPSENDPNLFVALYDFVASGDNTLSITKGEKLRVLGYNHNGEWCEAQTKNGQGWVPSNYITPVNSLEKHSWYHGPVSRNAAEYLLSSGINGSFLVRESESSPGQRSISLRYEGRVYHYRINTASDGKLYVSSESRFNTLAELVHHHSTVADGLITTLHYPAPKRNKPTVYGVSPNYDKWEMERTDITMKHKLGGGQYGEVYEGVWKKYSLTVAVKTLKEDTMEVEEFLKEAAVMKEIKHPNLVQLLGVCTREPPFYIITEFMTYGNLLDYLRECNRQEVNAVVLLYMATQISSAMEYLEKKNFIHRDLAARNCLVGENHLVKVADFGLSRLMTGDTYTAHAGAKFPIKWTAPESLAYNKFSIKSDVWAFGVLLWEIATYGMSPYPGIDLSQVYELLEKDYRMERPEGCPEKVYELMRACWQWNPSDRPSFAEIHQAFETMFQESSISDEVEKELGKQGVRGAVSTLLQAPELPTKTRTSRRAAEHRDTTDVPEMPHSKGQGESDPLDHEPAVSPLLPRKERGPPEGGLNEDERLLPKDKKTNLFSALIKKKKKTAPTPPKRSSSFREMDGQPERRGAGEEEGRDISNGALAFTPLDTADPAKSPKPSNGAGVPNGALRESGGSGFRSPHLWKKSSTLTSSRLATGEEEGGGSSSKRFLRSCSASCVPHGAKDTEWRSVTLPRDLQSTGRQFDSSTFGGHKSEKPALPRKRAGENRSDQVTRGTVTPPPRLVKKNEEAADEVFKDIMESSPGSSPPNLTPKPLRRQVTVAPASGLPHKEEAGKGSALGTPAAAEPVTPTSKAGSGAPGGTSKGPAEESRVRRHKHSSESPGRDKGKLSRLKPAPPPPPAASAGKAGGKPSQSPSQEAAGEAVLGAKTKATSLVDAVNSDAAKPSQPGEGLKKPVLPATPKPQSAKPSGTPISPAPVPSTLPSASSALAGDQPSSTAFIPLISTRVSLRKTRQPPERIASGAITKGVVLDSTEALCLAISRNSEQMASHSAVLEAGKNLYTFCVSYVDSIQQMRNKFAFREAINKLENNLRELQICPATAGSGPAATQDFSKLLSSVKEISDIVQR
Mitogen-activated protein kinase 1 (Homo sapiens), sequence (P28482 whole entry): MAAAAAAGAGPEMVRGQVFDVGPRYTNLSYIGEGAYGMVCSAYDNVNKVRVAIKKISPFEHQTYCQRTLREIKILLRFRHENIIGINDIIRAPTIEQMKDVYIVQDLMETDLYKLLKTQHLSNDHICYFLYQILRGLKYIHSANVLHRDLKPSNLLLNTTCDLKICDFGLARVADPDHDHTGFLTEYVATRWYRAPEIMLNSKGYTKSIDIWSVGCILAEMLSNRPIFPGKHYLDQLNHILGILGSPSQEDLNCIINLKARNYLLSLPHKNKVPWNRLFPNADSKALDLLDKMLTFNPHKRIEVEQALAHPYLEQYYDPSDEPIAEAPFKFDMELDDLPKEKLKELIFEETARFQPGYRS
Glycogen synthase kinase-3 beta (Homo sapiens), sequence (P49841 whole entry, looked up): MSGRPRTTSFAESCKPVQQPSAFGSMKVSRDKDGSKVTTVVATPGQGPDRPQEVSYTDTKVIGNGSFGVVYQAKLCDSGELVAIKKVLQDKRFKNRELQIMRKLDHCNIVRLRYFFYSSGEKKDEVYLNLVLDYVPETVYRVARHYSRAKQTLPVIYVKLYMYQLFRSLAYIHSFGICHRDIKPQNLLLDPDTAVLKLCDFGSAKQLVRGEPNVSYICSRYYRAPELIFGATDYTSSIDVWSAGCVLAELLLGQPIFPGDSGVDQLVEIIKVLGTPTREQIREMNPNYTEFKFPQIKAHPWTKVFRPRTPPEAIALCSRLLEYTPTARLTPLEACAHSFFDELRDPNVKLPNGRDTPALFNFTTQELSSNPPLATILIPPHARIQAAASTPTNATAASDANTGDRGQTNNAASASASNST

Take `COc1ccc(C2C(C#N)=C(N)OC3=C2C(=O)CC(c2cccc4ccccc24)C3)cc1` (stereo not drawn): the ΔTm (in general, the shift of the melting midpoint relative to a reference) is 0.45 °C in assay [1]; -2.45 °C in assay [2]; -0.04 °C in assay [3]; -0.36 °C in assay [4]; -0.68 °C in assay [5]; 0.85 °C in assay [6]. Moreover, the values for the ΔTm in assay [7] and in assay [8] were -1.95 °C and 1.45 °C, respectively.

On to `CC(C)(C)c1ccc(S(=O)(=O)NCc2ccc(C(=O)Nc3cccnc3)cc2)cc1`, for which the ΔTm in assay [1] was 0.45 °C; in assay [2], -2.48 °C; in assay [3], -0.13 °C; in assay [4], -0.13 °C; in assay [5] it was -1.45 °C; in assay [6], 0.7 °C. Further, the figures for the ΔTm in assay [7] and in assay [8] were -2.1 °C and 0.99 °C, respectively.

As for `CC#CCn1c(N2CCC[C@@H](N)C2)nc2c1c(=O)n(Cc1nc(C)c3ccccc3n1)c(=O)n2C`, the shift in melting temperature (ΔTm) in assay [1] is -0.11 °C; in assay [2], 0.18 °C; in assay [3] it was -0.01 °C; in assay [4], -0.33 °C; in assay [5] it was -0.82 °C; in assay [6], 0.06 °C. Further, the ΔTm is -0.13 °C in assay [7] and -0.79 °C in assay [8].

`C[C@@H]1OC(=O)NN=C1c1ccc(-c2ccc(F)cc2)c(C(F)(F)F)c1`: the thermal shift (ΔTm) was -1.46 °C in assay [1]; -3.44 °C in assay [2]; -0.76 °C in assay [3]; -0.33 °C in assay [4]; -7.28 °C in assay [5]; -0.02 °C in assay [6]. Moreover, the values for the shift in melting temperature (ΔTm) in assay [7] and in assay [8] were -7.3 °C and -0.48 °C, respectively.

Turning to `O=C(O)[C@@H]1CCCN(C(=O)n2cnc(-c3ccc(-c4cnc(N5CCOCC5)nc4)cc3)n2)[C@H]1c1ccccc1`, the shift in melting temperature (ΔTm) in assay [1] is 0.15 °C; in assay [2], -1.06 °C; in assay [3] it was -1.79 °C; in assay [4], 1.27 °C; in assay [5], -3.37 °C; in assay [6] it was 0.69 °C. The shift in melting temperature (ΔTm) in assay [7] is -5.07 °C; in assay [8], 0 °C.

Turning to `Nc1ncnc2c1ncn2[C@@H]1O[C@H](C(=O)N2CCN(CC(=O)Nc3cccc4c3CNC4=O)CC2)[C@@H](O)[C@H]1O`, the shift in melting temperature (ΔTm) in assay [1] was 0.45 °C; in assay [2] it was -1.31 °C; in assay [3], -0.11 °C; in assay [4] it was 0.22 °C; in assay [5] it was -0.59 °C; in assay [6], 0.31 °C. Moreover, the figures for the thermal shift (ΔTm) in assay [7] and in assay [8] were -1.04 °C and -0.61 °C, respectively.

Regarding `CC(=O)N[C@@H](CC(=O)O)C(=O)N[C@@H](CCC(=O)O)C(=O)N[C@H](C(=O)N[C@H](C=O)CC(=O)O)C(C)C`, the ΔTm in assay [1] is -0.28 °C; in assay [2], -1.5 °C; in assay [3], -0.58 °C; in assay [4], -0.17 °C; in assay [5], -0.28 °C; in assay [6], -0.74 °C. The ΔTm is -1.77 °C in assay [7] and -1.09 °C in assay [8].

For `O=[N+]([O-])c1ccc(CSc2ncnc3c2ncn3[C@@H]2O[C@H](CO)[C@@H](O)[C@H]2O)cc1`, the thermal shift (ΔTm) is -0.08 °C in assay [1]; -1.24 °C in assay [2]; -0.1 °C in assay [3]; -0.39 °C in assay [4]; -0.67 °C in assay [5]; 0.1 °C in assay [6]. Further, the ΔTm in assay [7] was -1.6 °C; in assay [8], -0.18 °C.

With `O=C(C1CC1)N1CCN(Cn2sc3ccccc3c2=O)CC1`, the ΔTm in assay [1] is -7.31 °C; in assay [2], -4.76 °C; in assay [3], -3.3 °C; in assay [4] it was -0.26 °C; in assay [5] it was 0 °C; in assay [6], -4.19 °C. For the same molecule, the shift in melting temperature (ΔTm) is -1.92 °C in assay [7] and 0 °C in assay [8].

Take `COc1cc2c(cc1OC)[C@H]1C[C@@H](O)[C@H](CC(C)C)CN1CC2`: the ΔTm was 0.04 °C in assay [1]; 1.89 °C in assay [2]; 0.25 °C in assay [3]; -0.17 °C in assay [4]; -0.88 °C in assay [5]; 0.59 °C in assay [6]. For the same molecule, the thermal shift (ΔTm) in assay [7] was -0.72 °C; in assay [8], 0.12 °C.

As for `COc1cccc(-c2nccc3c2CN(c2ccccc2)C3=O)c1`, the ΔTm was 0.76 °C in assay [1]; -1.35 °C in assay [2]; -1.3 °C in assay [3]; 0.41 °C in assay [4]; -2.56 °C in assay [5]; -4.49 °C in assay [6]. The ΔTm in assay [7] is -4.93 °C; in assay [8] it was -1.44 °C.
